# Laboratory results taken from PubChem BioAssay (NCI).
# About 83,000 compounds went through this panel and 20% of them were active in at least one assay; those are over-represented in the sample as a whole.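 Cell lines were cultured in 96-well plates, exposed to a single compound concentration, and assessed for percent growth 48 hours later.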 Values without a mark were called inactive. Activity calls are given as the source filed them. The calls were made as follows: active = growth percent below 10; inactive = the rest.
# Columns and labels:
# Assay in all cases: NCI-60 one-dose screen, 48 h (100 = growth as untreated, 0 = no growth, -100 = all killed)
# Details in all cases: 10 µM unless noted
# [1] = test system: T-47D breast
# [2] = test system: BT-549 breast
# [3] = test system: MDA-MB-435 melanoma
# [4] = test system: SW-620 colon
# [5] = test system: MCF7 breast
# [6] = test system: HCC-2998 colon
# [7] = test system: KM12 colon
# [8] = test system: HCT-116 colon
Structure (SMILES),growth [1],growth [2],growth [3],growth [4],growth [5],growth [6],growth [7],growth [8]
Oc1ccc(CN(Cc2ccc(C(F)(F)F)cc2)Cc2ccc(O)c3ncccc23)c2cccnc12,20.2%,32.9%,31.4%,18.1%,13.7%,34.1%,18.8%,
O=S(=O)(Cc1cccc2c(CS(=O)(=O)c3ccc(Cl)cc3)cccc12)c1ccc(Cl)cc1,100%,105%,77.7%,88.5%,85.4%,101%,88.1%,
COc1cc(-c2nn(-c3ccc(NC(=O)Nc4ccc(Cl)c(C(F)(F)F)c4)cc3)cc2-c2ccncc2)ccc1Cl,15.1%,,4% (active),13.4%,8.22% (active),-2.15% (active),6.77% (active),2.34% (active)
CC1(C)N=C(N)N=C(N)N1c1cccc(CCCCOc2ccccc2)c1,37.7%,35.7%,,12.6%,1.62% (active),27.1%,15.9%,11.3%
COc1cc(-c2nn(-c3ccc(NC(=O)c4ccc(Cl)c(C(F)(F)F)c4)cc3)cc2-c2ccncc2)ccc1Cl,26.7%,,24.3%,6.21% (active),21%,31.8%,,9.19% (active)
O=c1c2c(c3ccccc3n1-c1ccccc1)NC(=S)NC2c1ccc(Cl)cc1 (stereo not given),67.4%,,30.4%,57.1%,60%,35.7%,,16.1%
C=C(C)C(C(=O)OCC)(C(=O)OCC)C(C)C,124%,115%,,107%,97.4%,119%,106%,
CC(O)CCC(C)[N+](=O)[O-] (stereo not given),103%,106%,,104%,101%,126%,103%,
COC(=O)C(Cc1cnc[nH]1)N1CC(=O)N2[C@@H](c3ccccc3)SC[C@H]2C1=O (stereo not given in full),108%,,103%,108%,106%,99.6%,108%,103%
C[C@]12C=CC(=O)C=C1[C@@H](F)C[C@@H]1[C@@H]2[C@@H](O)C[C@@]2(C)[C@H]1CC[C@]2(O)C(=O)CO,99.4%,78.5%,103%,,87.4%,105%,100%,105%
C/C=C/C/C=C/[C@H](C)C[C@H](O)[C@@H]1C[C@@H]2O[C@H]2/C=C/[C@H](O)[C@@H](O)/C=C/C[C@H](C)CC(=O)O1,69.9%,,117%,94.1%,83.7%,95.1%,80.2%,70.6%
COc1ccc(C(=O)NCCNc2nccc(-c3c(-c4ccc(F)cc4)nc4sccn34)n2)cc1,58.2%,,43.6%,52.3%,25.1%,97%,,31.8%
COc1cc(/C(=C2/O[C@@H]([C@H]3COC(C)(C)O3)[C@H]3OC(C)(C)O[C@@H]23)c2ccc3c(c2)OCO3)cc(OC)c1OC,55.9%,79.5%,73.3%,,44.5%,,63.6%,9.6% (active)
COc1cc(-c2nn(-c3ccc(NC(=O)Nc4cc(C(F)(F)F)cc(C(F)(F)F)c4)cc3)cc2-c2ccncc2)ccc1Cl,8.74% (active),,0.886% (active),13.9%,-4.41% (active),-7.63% (active),0.412% (active),-11% (active)
COc1ccc2cn3c4ccc(O)cc4[nH]c(=O)c3c2c1,33.9%,,-37.7% (active),11.3%,-5.85% (active),19.3%,11.9%,10.6%
COc1cccc(NC(=O)NCCNc2nccc(-c3c(-c4ccc(F)cc4)nc4sccn34)n2)c1,71.8%,,76.9%,101%,32%,105%,87.7%,67.8%
O=c1c2c(c3ccccc3n1-c1ccccc1)NC(=S)NC2c1ccccc1 (stereo not given),59.9%,,111%,107%,42.3%,98.8%,104%,96.1%
CCC(C)(C)c1ccc(OCCCCCCN2CCN(c3ccc(C)c(Cl)c3)CC2)cc1,66.1%,79.5%,97.3%,,88.4%,83.5%,79.3%,
O=C(Nc1ccc(-n2cc(-c3ccncc3)c(-c3ccc(Cl)c(O)c3)n2)cc1)c1ccc(Cl)c(C(F)(F)F)c1,47.2%,,3.99% (active),-79.4% (active),6.22% (active),5.55% (active),3.31% (active),-100% (active)

Structure (SMILES),growth [1],growth [2],growth [3],growth [4],growth [5],growth [6],growth [7],growth [8]
Cc1nc(NC(=O)NC2CCCCC2)sc1C(=O)NN,112%,,115%,106%,105%,162%,102%,83.8%
O=C(Nc1ccc(-n2cc(-c3ccncc3)c(-c3ccc(Cl)c(O)c3)n2)cc1)c1cc(Cl)cc(Cl)c1,79.1%,,42.2%,0.0883% (active),51.6%,33%,19.3%,16.1%
O=C1c2cc([N+](=O)[O-])ccc2-c2cc(Cl)c(NC(=O)C(F)(F)F)cc21,85.2%,108%,114%,,35.8%,104%,114%,
COc1ccc2c(c1)cn1c3ccc(O)cc3[nH]c(=O)c21,37.2%,,1.04% (active),8.4% (active),-4.36% (active),11.8%,9.45% (active),-85.4% (active)
O=C(c1ccccc1)c1ccccc1-c1ccccc1,27%,,-22.2% (active),15.8%,18.1%,47.1%,29.5%,14%
O=C(Nc1ccc(-n2cc(-c3ccncc3)c(-c3ccc(Cl)c(O)c3)n2)cc1)c1ccc(Cl)c(Cl)c1,71.9%,,43.5%,11.2%,27.9%,10.1%,0.115% (active),16.8%
CC(CCN1CCN(CCC(C)CC(C)(C)C)C1CC(C)CC(C)(C)C)CC(C)(C)C (stereo not given),91.8%,,104%,89.4%,95.7%,78.2%,91%,60.9%
COC(=O)[C@@H]1[C@H](O)[C@H](C)[C@H](O)[C@H](C)/C=C\C=C(C)C(=O)Nc2c(C)c(OC(C)=O)c3c(c2O)C(=O)C(C)=C2OCOC(=C23)C(C)=C[C@@](C)(O)[C@H](O)[C@@H](C)[C@H]1OC(C)=O,118%,,122%,117%,104%,118%,119%,55.8%
O=Nc1ccc(O)c2ccccc12,-9.85% (active),,-63.8% (active),12.1%,-37.8% (active),68.4%,14%,0.195% (active)
O=S(=O)(O)CCI,99.4%,,114%,102%,98.3%,110%,114%,98.3%
CC(C)(C)c1ccc(OCCOC(=O)CBr)cc1,94.2%,,112%,86.2%,98.3%,104%,87.7%,83.7%
CC(=O)NNC(=O)c1sc(NC(C)=O)nc1C,76.5%,,110%,96.9%,87.4%,73.8%,105%,90.5%
N#Cc1c2ncccc2c2nnc3cc(Cl)c(Cl)cc3n12,60.4%,,106%,78.7%,38.9%,75.6%,89%,78.7%
COc1ccccc1CNCCCN1C(=O)c2ccc3c4c(ccc(c24)C1=O)C(=O)N(CCCNCc1ccccc1OC)C3=O,-22.9% (active),-71.6% (active),-79.3% (active),,-63.9% (active),-94.7% (active),-79% (active),-60.5% (active)
CC(=O)Nc1nc(C)c(C(=O)NN)s1,85.9%,,137%,97.4%,99.1%,84.2%,102%,94.7%
COc1cc(-c2nn(-c3ccc(NC(=O)c4ccc(Cl)c(Cl)c4)cc3)cc2-c2ccncc2)ccc1Cl,64.9%,,86.2%,48.6%,60.6%,48.3%,25.1%,25%
CC(=O)Nc1nc(C)c(C(=O)N/N=C/N2CCCCC2)s1,98.4%,,125%,106%,94.8%,20.3%,128%,55.8%
O=C(Nc1ccc(-n2cc(-c3ccncc3)c(-c3ccc(Cl)c(O)c3)n2)cc1)Nc1cc(C(F)(F)F)cc(C(F)(F)F)c1,23.8%,,6.62% (active),26.1%,11%,36.1%,,10.5%
